A selection: hits, their analogues and other compounds. The true share with any hit is near 11%.
HP1b binding inh: blocks HP1-beta chromodomain binding to methylated histone tails; P83916; AlphaScreen HP1-beta / biotin-H3K9me3 peptide binding; Potency, µM (series often up to 114 µM), for inactives: at the highest dose activity change, negative = inhibition, most hits filed as inhibitors; hit rate 0.56% among 390,000; note: nearly all actives have a fitted effect of over 70% in size
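HP1-beta protein (50 nM final) preincubated 30 min at room temperature with biotinylated H3(1-18)K9me3 peptide (50 nM) in PBS pH 7.4, 0.01% Tween-20, then compound added for 30 min. AlphaScreen streptavidin donor/nickel chelate acceptor beads (10 ug/mL final), 30 min dark, luminescence read.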
BAZ2B inh: inhibitors of human BAZ2B bromodomain; Q9UIF8; AlphaScreen BAZ2B-H3K14Ac peptide displacement; Potency, µM (series often up to 114 µM), for inactives: at the highest dose activity change, negative = inhibition, hits mostly inhibitors; hit rate 4.4% among 360,000; AID 504333; note: % is set by controls: 0 for no effect and ±100 for the full control effect; nearly all actives have a fitted effect of over 60% in size
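AlphaScreen displacement of biotin-H3(5-23)K14Ac peptide (50 nM final) from BAZ2B (50 nM final) in PBS pH 7.4, 0.01% Tween-20; complex preformed 30 min RT, then compounds (top 110 uM) 30 min RT, beads 20 min dark.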
JMJD2A Tudor inh: JMJD2A Tudor domain (human) inhibition | AlphaScreen JMJD2A-Tudor / H3K4me3 peptide binding | hit rate 4.4% among 390,000 | O75164 | Potency, µM (doses to about 114 µM), for the others: top-dose activity change, negative = inhibition, actives largely listed as inhibitors; note: % is set by controls: 0 for no effect and ±100 for the full control effect; nearly all actives have a fitted effect of over 50% in size
G9a block: blocks human histone lysine methyltransferase G9a; hit rate 8.8% among 350,000; Potency, µM (series often up to 102 µM), inactives show at the highest dose activity, negative = inhibition, actives largely listed as inhibitors; G9a H3K9 monomethylation, AlphaScreen, 2 h; AID 504332; note: % is set by controls: 0 for no effect and ±100 for the full control effect; nearly all actives have a fitted effect of over 75% in size
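G9a (20 nM) was preincubated 15 min with compound, then reacted 2 h at room temperature with 500 nM biotin-H3K9 peptide and 20 µM SAM. Monomethyl-H3K9 detected by AlphaScreen using anti-H3K9me1 antibody.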
L3MBTL1 inh: L3MBTL1 (human) inhibition; Potency, µM (highest dose often 57.1 µM), inactives show top-dose activity, negative = inhibition, usual class: inhibitors; AlphaScreen L3MBTL1–H3K9me1 peptide binding; hit rate 0.66% among 230,000; AID 485360; note: % is set by controls: 0 for no effect and ±100 for the full control effect; nearly all actives have a fitted effect of over 60% in size
Target sequence (Q9Y468 whole entry, looked up): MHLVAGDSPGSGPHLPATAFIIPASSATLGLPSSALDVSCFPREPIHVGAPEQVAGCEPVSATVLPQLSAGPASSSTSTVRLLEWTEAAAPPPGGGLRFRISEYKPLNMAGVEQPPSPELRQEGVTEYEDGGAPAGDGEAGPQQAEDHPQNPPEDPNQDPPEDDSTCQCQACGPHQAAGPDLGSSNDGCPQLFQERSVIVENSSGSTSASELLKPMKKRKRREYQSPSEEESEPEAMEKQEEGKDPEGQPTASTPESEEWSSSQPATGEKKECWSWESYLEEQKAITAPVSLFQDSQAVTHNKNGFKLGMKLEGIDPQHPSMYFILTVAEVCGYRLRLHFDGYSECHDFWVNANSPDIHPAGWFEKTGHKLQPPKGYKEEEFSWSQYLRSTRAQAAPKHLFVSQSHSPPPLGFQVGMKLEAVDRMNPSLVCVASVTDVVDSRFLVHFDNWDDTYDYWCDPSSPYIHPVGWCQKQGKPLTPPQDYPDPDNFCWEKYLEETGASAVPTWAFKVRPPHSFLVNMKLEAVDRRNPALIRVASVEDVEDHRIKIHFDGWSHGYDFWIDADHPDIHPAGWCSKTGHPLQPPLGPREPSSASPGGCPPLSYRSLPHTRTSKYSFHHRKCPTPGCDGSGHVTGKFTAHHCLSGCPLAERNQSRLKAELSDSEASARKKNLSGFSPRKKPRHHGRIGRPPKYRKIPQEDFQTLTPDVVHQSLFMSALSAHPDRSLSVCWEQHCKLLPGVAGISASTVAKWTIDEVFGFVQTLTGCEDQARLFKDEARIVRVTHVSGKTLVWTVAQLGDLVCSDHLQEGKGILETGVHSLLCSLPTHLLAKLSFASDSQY
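Read-out is AlphaScreen signal from streptavidin donor and nickel chelate acceptor beads (10 ug/mL final each) bridging L3MBTL1 (50 nM) and biotinylated K9-monomethylated H3(1-15) peptide (75 nM), after 30 min compound exposure at room temperature.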
The depositor's hits bear a star; ? = inconclusive; . = no result given; [ ] = another dose, or the depositor's remark. Calls come from the whole dose curve; as a rule, active = well fitted inhibition curve with a large enough effect; inconclusive = small, poorly fitted or top-dose-only effect; inactive = no such curve, though single readings can be large or run the other way. Potency is the fitted concentration of half-maximal effect.

SMILES | HP1b binding inh | BAZ2B inh | JMJD2A Tudor inh | G9a block | L3MBTL1 inh
NC(=O)CC1NC(=O)c2cc([N+](=O)[O-])cc(I)c2OCCC(C(N)=O)NC(=O)[C@@H]2CCCN2C1=O (stereo partly specified) | 42.1% | -8.6% | -16.9% | 79.4µM* | 12.1%
COC(=O)c1ccc(=O)c2nc3/c(=C/O)c(O)cc(=O)c3[nH]c12 | -69.1% | 0.708µM* | 0.631µM* | 0.794µM* | .
COc1cc(C2CC(=O)Oc3c(C(CCN4CCCC(C)C4)c4ccc(N(C)C)cc4)c(OC)cc(OC)c32)cc(OC)c1OC (stereo unspecified) | ? | 35.5µM* | 39.8µM* | ? | .
Cc1cccnc1Nc1nc(-c2ccccn2)cs1 | 19.7% | 14.1µM* | 44.7µM* | 18.7%[12.7 µM] | .
Oc1cccnc1CN1CCOCC1 | 30.2% | . | 7.94µM* | . | .
COc1ccc(C(=O)COC(=O)c2ccccn2)c(OC)c1 | 10.5%[57 µM] | . | -20.0% | . | -1.3%
CCNC(=O)C1CCCc2c1[nH]c1ccc(Cl)cc21 (stereo unspecified) | 0.5% | 79.4µM* | -15.0%[57.1 µM] | -7.9%[59 µM] | .
COc1ccccc1CN(C)CC(=O)Nc1ccc(Cl)cc1C(F)(F)F | ? | 50.1µM* | 3.55µM* | 8.91µM* | 22.6%
CCOc1ccc(Nc2ccc(S(=O)(=O)N3CCN(C)CC3)cc2[N+](=O)[O-])cc1OCC | ? | ? | ? | 13.8%[12.7 µM] | -28.8%
O=C1CSC(=S)N1N1C(=O)c2cccc([N+](=O)[O-])c2C1=O | . | ? | . | 6.31µM* | .
O=C(NC(c1ccccc1)c1cc(Cl)c2cccnc2c1O)c1cccnc1 (stereo unspecified) | . | 0.7% | . | -24.0%[59 µM] | 8.1%
O=C(Nc1cccc(S(=O)(=O)N2CCCCC2)c1)c1ccccn1 | -2.6% | ? | ? | 5.62µM* | .
CSc1ncc(C(=O)Nc2cc(Cl)ccc2C)c(-c2ccccc2)n1 | 9.1% | -21.1% | -8.6% | -4.8%[59 µM] | .
Nc1nc2nc(-c3ccccc3)cc(=O)n2[nH]1 | 14.8% | -15.8% | ? | 3.1%[59 µM] | .
Cc1c(C(=O)NNC(=S)Nc2ccc(S(N)(=O)=O)cc2)oc2ccccc12 | -9.6% | -38.2% | ? | 11.2µM* | .
O=C(CC1OC(=O)c2ccccc21)Nc1cc(S(=O)(=O)N2CCOCC2)ccc1OCC(F)(F)F (stereo unspecified) | 17.6% | -0.9% | -10.1% | 12.6µM* | -11.5%
CCCCCc1cc(=O)oc2c(C(CCN(CC)CC)c3ccc(N(C)C)cc3)c(OC)cc(OC)c12 (stereo unspecified) | ? | 14.1µM* | 28.2µM* | ? | .
COc1ccc(Cl)cc1N1Cc2ccccc2C1 | 23.0% | ? | -23.8% | ? | .
Cc1ccc(NC(=S)Nn2cnnc2)c(C)c1 | . | ? | . | 10µM* | .
CCOC(=O)N1CCc2c(sc(NCc3sccc3C)c2C(=O)Nc2cc(Cl)ccc2OC)C1 | -23.7% | -36.3% | ? | 3.55µM* | .
CN(C)/N=C/c1ccc(Sc2ccccc2[N+](=O)[O-])o1 | 35.5µM* | 20µM* | 39.8µM* | 25.1µM* | ?
O=C(O)c1ccc(N/N=C/c2ccc(-c3ccccc3Cl)o2)cc1 | 0.9% | -31.0% | -10.6% | 56.2µM* | 1.2%
c1ccc(CN2CCOCC2)nc1 | 9.9% | . | 11.2µM* | . | .
CCN(CC)S(=O)(=O)c1cccc(-c2n[nH]c(=S)n2C(C)COC)c1 (stereo unspecified) | 11.0% | 12.6% | 3.55µM* | 10µM* | .
COC(=O)c1ccc(NC(=O)CC2C(=O)N(c3ccccc3)C(=O)N2Cc2cccs2)cc1 (stereo unspecified) | 45.8% | 0.0% | -6.1% | -7.4%[59 µM] | .
SMILES | HP1b binding inh | BAZ2B inh | JMJD2A Tudor inh | G9a block | L3MBTL1 inh
COc1cc(C(=O)Oc2c(OC)cc(C(=S)N3CCOCC3)cc2OC)cc(OC)c1OC | 21.3% | -32.6% | -28.2% | ? | -4.2%
COc1ccccc1CNC(=O)CSc1ncc(S(=O)(=O)c2ccc(C)c(Cl)c2)c(=O)[nH]1 | 27.3%[57 µM] | 2.4% | -11.5% | -15.7%[59 µM] | .
Cc1ccc(-n2nc3ccc(N)cc3n2)cc1C | -12.0% | 50.1µM* | -24.6% | 10µM* | -20.1%
F[Si-2](F)(F)(F)(F)F | . | . | . | 18.7%[59 µM] | .
CCC/C=C1\CCCOC(C(=O)NCc2ccccc2)(C(F)(F)F)C1 (stereo unspecified) | 5.6% | . | -2.8% | . | .
O=C(Nc1nnc(SCC(=O)N2CCOCC2)s1)C1CC(=O)N(c2ccc(F)cc2)C1 (stereo unspecified) | 41.7% | -12.7% | -5.2% | 19.3%[12.7 µM] | .
CCN(CC)S(=O)(=O)c1ccc(N2CCOCC2)c(NC(=O)c2ccco2)c1 | 8.9%[57 µM] | . | -11.0% | . | 0.2%
O=C(Nc1ccc(OC(F)(F)F)cc1)c1ccc2nc[nH]c2c1 | 23.9% | -38.4% | -13.3% | 50.1µM* | 1.5%
CC(C)COC(=O)CNc1n[nH]c(=S)[nH]c1=O | -1.9% | 3.6% | 50.1µM* | -8.2%[12.7 µM] | .
CCn1c(=O)c2ccccc2n(CC(=O)NC2CCCCC2)c1=O | 16.1% | -9.8% | -8.0% | 3.0% | .
CC(C)COc1ccc(C(=O)N(CC(=O)Nc2ccccc2C(F)(F)F)Cc2ccco2)cc1 | -6.5% | -9.7% | -25.2% | -10.4%[2.33 µM] | -0.3%
CCCC(=O)Nc1cc(OC)c(OC)cc1C(=O)O | 31.1% | 1.6% | 5.0% | 4.5%[59 µM] | .
COC(=O)c1ccc(SCC(=O)NC2CCCC2)c([N+](=O)[O-])c1 | 17.9% | -4.0% | -3.5% | 0.0%[59 µM] | 6.1%
CC(=O)c1cc(-c2ccc(F)cc2)n(CCC(=O)NC(C)(C)C)c1C | 4.5% | 50.1µM* | -27.6% | -8.7% | 6.5%
CO/N=C(/C(=O)N[C@@H]1C(=O)N2C(C(=O)O)=C(COC(N)=O)CS[C@H]12)c1ccco1 | . | . | . | -1.9%[59 µM] | .
CNc1ccccc(-c2ccc3ccccc3n2)c1=O | 47.4% | -1.5% | -15.7% | 89.1µM* | -2.4%
CC(=O)N(Cc1ccc(F)cc1)c1cccc(C)c1C | 47.4% | -12.7% | -0.7% | 39.1% | -1.9%
CC1=NOC(=O)/C1=C\c1ccc(-c2cccc(Cl)c2)o1 | -0.1% | ? | ? | 25.1µM* | -6.8%
O=C(Cc1n[nH]c(=O)c2ccccc12)Nc1cc(C(F)(F)F)ccc1-n1cncn1 | 14.5% | 6.3% | -13.0% | 35.5µM* | -1.2%
